According to PubChem BioAssay (NCI):
About 79,000 compounds went through this panel and 15% of them were active in at least one assay; those are over-represented in the sample as a whole. Activity calls are given as the source filed them. No stated cut-off is given here; in the data, active means growth inhibition above about 70%; inactive means the rest.

How the values were obtained:
[1] = NCI Yeast Anticancer Drug Screen. Data for the rad50 strain (AID 155);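 further: 0% = growth of vehicle-only cultures of the same strain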; settings: S. cerevisiae rad50 strain growth inhibition; at 50.0 µM; hits give high values
Outline: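 Genetically altered yeast (DNA repair pathway); compound treatment; growth inhibition vs vehicle ctrl.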

[2] = NCI Yeast Anticancer Drug Screen. Data for the mec2-1 strain (AID 157); settings: S. cerevisiae mec2-1 strain, at 50.0 µM, hits give high values
Outline: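 Compounds were applied to mec2-1 yeast cells. Their growth was then compared with that of vehicle-treated cultures to give growth inhibition.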

[3] = NCI Yeast Anticancer Drug Screen. Data for the sgs1 mgt1 strain (AID 161);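 further: 0% = growth of cultures given vehicle only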; settings: S. cerevisiae sgs1 mgt1 strain, at 50.0 µM, hits give high values
Outline: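 Percent growth inhibition was derived by comparing compound-exposed mutant yeast with vehicle-exposed cultures. The strain carries alterations in DNA damage repair.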

[4] = NCI Yeast Anticancer Drug Screen. Data for the cln2 rad14 strain (AID 165);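 further: 0% = growth equal to vehicle treated cultures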; settings: S. cerevisiae cln2 rad14 strain, at 50.0 µM, hits give high values
Outline: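 Strain: cln2 rad14 yeast, altered in cell cycle control and DNA damage repair. Read-out: growth inhibition vs vehicle.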

[5] = NCI Yeast Anticancer Drug Screen. Data for the bub3 strain (AID 167); settings: S. cerevisiae bub3 mutant strain, at 50.0 µM, hits give high values
Outline: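 Yeast carrying a defined mutation is treated with each compound, and growth is compared with that of vehicle-exposed cells to give inhibition.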

[6] = NCI Yeast Anticancer Drug Screen. Data for the mlh1 rad18 strain (AID 175); settings: S. cerevisiae mlh1 rad18 strain growth inhibition; at 50.0 µM; hits give high values
Outline: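 A repair-deficient yeast strain is exposed to test compound, and growth is scored relative to vehicle-treated controls.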

Measured: growth inhibition

CCCCCCCCCCOc1ccc(OCCCCCCCCC)cc1
inactive: [1] 15.5% | [2] -15.8% | [3] 12.9% | [4] -45% | [5] -2.3% | [6] -11.9%

C=C(C)CN(CC(=C)C)C(C)=O
inactive: [1] 5.7% | [2] -17.7% | [3] -15.4% | [4] -6.15% | [5] -16.3% | [6] -5.85%

Cc1ccc(Nc2ncnc3sc(SCc4ccccc4)nc23)cc1
inactive: [1] -34.5% | [2] -20.4% | [3] -24.2% | [4] 3.75% | [5] -24.6% | [6] -28.1%

CCOC(=O)/C=C/SCC(N)C(=O)OCC (stereo unspecified)
inactive: [1] -14.4% | [2] -1.45% | [3] -12.9% | [4] 19.6% | [5] -5.55% | [6] -4.55%

CCOC(=O)C(NC(=O)CC(C)C)(NC(C)C)C(F)(F)F (stereo unspecified)
inactive: [1] -8.45% | [2] -2.25% | [3] -9.4% | [4] -8.1% | [5] -3.45% | [6] -12.9%

Cc1cccc(/C=N/Nc2ccc([N+](=O)[O-])cc2[N+](=O)[O-])c1C
inactive: [1] 11.2% | [2] -6% | [3] -5.1% | [4] -11.2% | [5] -15.6% | [6] 4%

CC(Cc1cccc2ccccc12)(C(=O)O)C(=O)O
inactive: [1] 7.15% | [2] -4.1% | [3] 11.5% | [4] -14.2% | [5] -7.5% | [6] 0.05%

CC(C)(C)/C=C/N=NNc1ccccc1C(=O)NC(C)(C)C
inactive: [1] 9.5% | [2] 0.2% | [3] 1.8% | [4] -54.5% | [5] -2% | [6] 12.1%

CCN(CC)CCCN1CC(=O)N2CCCCN2C(=O)C1
inactive: [1] 28.8% | [2] -3.6% | [3] 13.4% | [4] 6.15% | [5] 3.05% | [6] 8.9%

CNCC(OCCc1ccccc1)c1ccc(O)c(O)c1 (stereo unspecified)
inactive: [1] 5.85% | [2] -1.9% | [3] 36% | [4] -0.95% | [5] -12.6% | [6] 21.4%

CC1CCCCC1(C)O (stereo unspecified)
inactive: [1] 23.9% | [2] 34.6% | [3] -19.4% | [4] 1.75% | [5] 9% | [6] 11.4%

N[C@@H](C[C@H]1CCC(=O)[C@@H]2O[C@H]12)C(=O)O
inactive: [1] -1.5% | [2] -12.8% | [3] -12.5% | [4] 0.35% | [5] 13.2% | [6] -10.9%

Cc1cc(=O)oc2c(CNC(C(=O)O)C(C)C)c(O)ccc12 (stereo unspecified)
inactive: [1] 5.05% | [2] -15.9% | [3] -19.7% | [4] 7.5% | [5] -16.8% | [6] -6.4%

NC(=O)c1cc[n+](-c2ccc([N+](=O)[O-])cc2[N+](=O)[O-])cc1
inactive: [1] 19.2% | [2] 0.45% | [3] 27.2% | [4] 34.6% | [5] 19.2% | [6] 56.5%

O=C(NC(Cc1ccc(O)cc1)C(=O)O)SCc1ccccc1 (stereo unspecified)
inactive: [1] -25.6% | [2] 21% | [3] 22.9% | [4] -52.5% | [5] 22.9% | [6] -12%

CC(NNC(=S)N1CCC(c2ccccc2)CC1)c1ccc2ccccc2n1 (stereo unspecified)
inactive: [1] -48.9% | [2] 9.25% | [3] 29.9% | [4] 11.5% | [5] -2% | [6] 26.9%

CSC(=Nc1ccc(Br)cc1)NC(=O)c1cc([N+](=O)[O-])cc([N+](=O)[O-])c1
inactive: [1] -33% | [2] 3.4% | [3] 23.1% | [4] -58% | [5] 6.2% | [6] -18.8%

O=C(O)CC(C(=O)O)C1c2ccccc2-c2ccccc21 (stereo unspecified)
inactive: [1] -0.1% | [2] -27.2% | [3] -40.4% | [4] -17.2% | [5] -49.2% | [6] 3.6%

CN(C)CCOC(=O)c1ccc(N)cc1
inactive: [1] -6.35% | [2] 1.6% | [3] -31.8% | [4] -19.6% | [5] 23.1% | [6] -8.35%

CC(C)OC(=O)NN(C)c1ccccc1
inactive: [1] 15.4% | [2] 11.1% | [3] 14% | [4] -54.3% | [5] 3.9% | [6] 13.8%

CC1(C)CC(=O)C(/C=N/C(=S)NC2CCCCC2)=C(O)C1
inactive: [1] -13.2% | [2] -20.1% | [3] -31.5% | [4] 10.6% | [5] -7.7% | [6] -8%

CN1CCN(CCSC(=O)C(O)(c2ccccc2)C2CCCC2)CC1 (stereo unspecified)
inactive: [1] 17.1% | [2] 16.6% | [3] 7.35% | [4] -17.2% | [5] 4.6% | [6] 24.8%

Cc1nn2c(c1C#N)NNc1c-2sc(=N)nnc1=O
inactive: [1] -1.6% | [2] 0.5% | [3] 13.5% | [4] -4.4% | [5] -9.4% | [6] 15.6%

COc1ccc(/C=C2\CCC/C(=C\c3ccc(O)c(CN4CCCCC4)c3)C2=O)cc1
active: [1] 89.2% | [2] 85.5% | [3] 91.2% | [4] 83% | [5] 89.1% | [6] 91.2%

COc1ccc(C2OC3=C(Nc4ccc(Cl)cc4N3)C2=O)cc1 (stereo unspecified)
inactive: [1] -1.9% | [2] 0.3% | [3] 6.65% | [4] 9.4% | [5] -9.3% | [6] 14.9%

CCCCCCCCCC(=O)Oc1cccc2onc(C)c12
inactive: [1] -21.2% | [2] -43.5% | [3] -20.2% | [4] -7.8% | [5] -13.5% | [6] -10.8%

C=Cc1ccccc1N=NC(C(=O)OC)=P(c1ccccc1)(c1ccccc1)c1ccccc1
inactive: [1] -24.2% | [2] 20.9% | [3] -1.2% | [4] -6.75% | [5] -4.05% | [6] -10.9%

CC(C)(NC(=O)c1ccccc1)NC(=O)c1ccccc1
inactive: [1] 5.35% | [2] -10.1% | [3] -5.8% | [4] -38.2% | [5] 5.55% | [6] -6.35%

C[C@@H]1O[C@]2(O)[C@@H]3CCCN3S(=O)(=O)CCN2C1=O
inactive: [1] 2.1% | [2] -21.6% | [3] -16.9% | [4] 17.7% | [5] -11.3% | [6] -17.1%

CCCCCCCCCCCCSc1nc2c([nH]1)c(=O)n(C)c(=S)n2C
inactive: [1] -24.1% | [2] 0.75% | [3] -31.9% | [4] 16.4% | [5] -1.05% | [6] -15.2%

C1=C(N2CCOCC2)/C(=C2\SC(=Nc3ccccc3)C(=Nc3ccccc3)N2c2ccccc2)CC1
inactive: [1] -5.8% | [2] -5.4% | [3] -7.65% | [4] 14.3% | [5] -5.35% | [6] -28.6%

CCC(=O)Nc1ccc(F)cc1
inactive: [1] -4.65% | [2] 1.45% | [3] -0.45% | [4] -27.4% | [5] -10.9% | [6] 4.3%

COc1ccccc1C(CC(=O)c1ccccc1)Sc1ccccc1N (stereo unspecified)
inactive: [1] 26.9% | [2] 33.9% | [3] 38.8% | [4] 4.1% | [5] 26.4% | [6] 12.3%

CCOC#CCCOCc1ccccc1
inactive: [1] -28.9% | [2] -46.2% | [3] -5.25% | [4] -1.65% | [5] -11% | [6] -16.6%

C/C(CCC1CCCCC1)=N/NC(N)=O
inactive: [1] 14.6% | [2] 15.8% | [3] 5.25% | [4] 14.7% | [5] 12.7% | [6] -18.4%

C/C(=N\NS(=O)(=O)c1ccc(C)cc1)c1c(C)noc1C
inactive: [1] -13.4% | [2] 7.55% | [3] 13.3% | [4] 3.85% | [5] 6.3% | [6] 13.3%

CC1(C)CC(=O)C(CC2=C(N)CC(C)(C)CC2=O)=C(N)C1
inactive: [1] 1.8% | [2] 5.8% | [3] 9.9% | [4] -13.3% | [5] 10.6% | [6] 31.7%

CN(C)CC1CCCCCC(Br)C1O (stereo unspecified)
inactive: [1] -5% | [2] 14.6% | [3] -1.15% | [4] -24.8% | [5] -10.7% | [6] 21.7%

CCC(C)C(C)(CO)CO (stereo unspecified)
inactive: [1] 1.5% | [2] -20.9% | [3] -3.7% | [4] 20.4% | [5] -14.3% | [6] 25.6%

O=C(O)C(S)c1ccc2ccccc2c1 (stereo unspecified)
inactive: [1] 28.6% | [2] 19.9% | [3] 20.2% | [4] 18.6% | [5] 12.3% | [6] 13.2%

COc1ccc(C=Nc2ccc3c(c2)OCO3)cc1Br
inactive: [1] 16.9% | [2] 16.9% | [3] 11.7% | [4] 14.6% | [5] 9.4% | [6] 19.2%
